From PubChem BioAssay (EPA / NIEHS)
Activity calls are given as the source filed them. The calls were made as follows: active = hit-call score of the fitted dose curve at least 0.9, where 1 is the maximum; inactive = score below 0.9.

read-out: Forkhead box O3 (FOXO3), FOXO3 (gene 2309); experiment: LTEA_HepaRG_FOXO3: Life Technologies and Expression Analysis (LTEA) Assay for Forkhead box O3 (FOXO3) using HepaRG (AID 2283459); conditions: mRNA level, 48 h; actives raise or lower the signal
Procedure: LTEA_HepaRG is a cell based, multiplexed-readout assay that uses HepaRG, a human liver cell line, with measurements taken at 48 hours after chemical dosing on a 96-well plate.LTEA_HepaRG_FOXO3 is one of 102 assay component(s) measured in the LTEA HepaRG cell culture assay. It is a marker of Cell proliferation, survival, death.Data from the assay component LTEA_HepaRG_FOXO3 was analyzed into 1 endpoint. This assay endpoint, LTEA_HepaRG_FOXO3, was analyzed with bidirectional fitting relative to DMSO as the negative control and baseline of activity. Using a type of inducible reporter, measures of mRNA induction for gain or loss-of-signal activity can be used to understand regulation of transcription factor activity. To generalize the intended target to other relatable targets, this assay endpoint is annotated to the dna binding intended target family, where the subfamily is forkhead box protein.
A total of 1060 chemcials from the ToxCast library were tested in eight-point concentration-response experiments. Cell culture and cytotoxicity assays were conducted at Thermo Fisher Scientific's Custom Services facility (Madison, WI). A single lot of human HepaRG cells (Thermo Fisher Scientific, Frederick, MD) was used for the cell culture experiments. 96-well format collagen type I coated plates of human HepaRG cells were prepared using established methods. Briefly, cryopreserved HepaRG cells were thawed, plated at a density of approximately 100,000 cells/well in HepaRG Thaw, Plate, and General Purpose media (HPRG770, Thermo Fisher Scientific), and incubated for 48 hours. 0.5% DMSO was selected as vehicle control to balance the requisite need of DMSO in HepaRG cultures to maintain differentiation (for example, baseline metabolism, proportions of hepatocytes vs. cholangiocytes), while enabling further hepatic receptor pathway activation (for example, PXR and CAR) in response to chemical exposure. 48 hours after plating, the culture medium was replaced with HepaRG Serum-Free Incudtion Media. Cells were exposed to each test chemical in duplicate and maintained in CO2 incubators for another 48 hours. Chemical plates were thawed to room temperature and 200x concentrations of treatment groups were prepared. 8-point conentration-reponse curves were made with the highest exposure at 100 uM, followed by half-log dilutions, all in 0.5% DMSO. Each test plate contained variouse controls, induction positive controls (1mM phenobarbital), cytotoxicity positive controls ([…] aflatoxin B1), vehicle controls (0.5% DMSO), and total lysis controls (0.5% DMSO). Cell morphology images were taken using an Essen IncuCyte FLR automated microscope, with six 96-well plates imaged in about 24 minutes. Images were captured and exported and JPEG files. Spent culture media was transfered to black-well plates for the LDH assay, and remaining media was sorted at -80 C for later use. Cells were treated with RLT buffer and frozen until shipped for gene expression analysis. Total RNA was isolated from the cell suspension in 75 uL of Buffer RLT (Qiagen, Germantown, MD 20874) by Quintiles/Expression Analysis (Durham, NC) using a custom isolation procedure. Total RNA from each plate well was transferred to a preamplification plate. Fluidigm's 96.96 Dynamic ArrayTM (Fluidigm, Amsterdam, the Netherlands) technology was used for gene expression analyses by quantitative reverse transcription polymerase chain reaction (qRT-PCR, performed by Quintiles/Expression Analysis, Durham, NC)89. Standard TaqManTM Assays (Applied Biosystems/ThermoFisher Scientific, Foster City, CA) were used to assess the expression of 93 genes selected based on their selectivity and sensitivity to important hepatic receptors known to be modulated by environmental chemicals; importance in human hepatocyte functionality; and hepatotoxicity. […]

CCNc1nc(Cl)nc(NC(C)(C)C)n1 was tested. Which outcome did it give?
Its outcome is “inactive”.

COCCOCCO was tested. Which outcome did it give?
Its outcome is “inactive”.

Which outcome does the source give for CCCCCCCc1ccc(O)cc1 here?
The outcome was “inactive”.

Which outcome does the source give for CCOS(=O)(=O)OCC here?
Its outcome is “inactive”.

For ClC(Cl)(Cl)c1ccccc1, which outcome is on record?
The outcome was “inactive”.

CC(Cl)(Cl)C(=O)O was tested. Which outcome did it give?
The outcome was “inactive”.

Which outcome does the source give for Cc1ccc(N)cc1N here?
The outcome was “inactive”.

For CCN(CC)c1ccccc1, which outcome is on record?
Its outcome is “inactive”.

How did the outcome turn out when CCC(C)(C)c1ccc(O)cc1 was run?
Its outcome is “inactive”.

CSC(C)(C)C=NO was tested. Which outcome did it give?
Its outcome is “inactive”.

With CC(C)(C)OOC(C)(C)C as the compound, how does the outcome read?
The outcome was “inactive”.

How did the outcome turn out when CC(Cc1ccc(OCC(=O)O)cc1)NCC(O)c1csc(C(F)(F)F)n1 (stereo not given) was run?
Its outcome is “inactive”.

CCOP(=S)(Oc1ccc([N+](=O)[O-])cc1)c1ccccc1 (stereo not given) was tested. Which outcome did it give?
The outcome was “inactive”.

c1cc2c3c(cccc3c1)CC2 was tested. Which outcome did it give?
Its outcome is “inactive”.

For CCCCN(CCCC)SN(C)C(=O)Oc1cccc2c1OC(C)(C)C2, which outcome is on record?
Its outcome is “inactive”.

For CC(C)(C)c1ccc(O)cc1, which outcome is on record?
Its outcome is “inactive”.

For O=[N+]([O-])c1ccc(Cl)c(Cl)c1, which outcome is on record?
The outcome was “inactive”.

With ClC(Cl)c1ccccc1 as the compound, how does the outcome read?
The outcome was “inactive”.

For Cc1cccc(N)c1, which outcome is on record?
Its outcome is “inactive”.

Which outcome does the source give for CCOC(=O)c1ccccc1C(=O)OCC here?
The outcome was “inactive”.

How did the outcome turn out when c1ccc2c(c1)Nc1ccccc1S2 was run?
Its outcome is “inactive”.

With OCC1CO1 (stereo not given) as the compound, how does the outcome read?
Its outcome is “inactive”.

With c1nc[nH]n1 as the compound, how does the outcome read?
Its outcome is “inactive”.

Cc1ccc(O)cc1C was tested. Which outcome did it give?
The outcome was “inactive”.

CN(C)C(=O)Cl was tested. Which outcome did it give?
Its outcome is “inactive”.

For O=P(Oc1ccccc1)(Oc1ccccc1)Oc1ccccc1, which outcome is on record?
The outcome was “inactive”.

Which outcome does the source give for Nc1ccc2ccccc2c1 here?
The outcome was “inactive”.

How did the outcome turn out when CCOP(=S)(OCC)SCSCC was run?
The outcome was “inactive”.

How did the outcome turn out when ClC1=C(Cl)C2(Cl)C3C(Cl)C(Cl)CC3C1(Cl)C2(Cl)Cl (stereo not given) was run?
Its outcome is “inactive”.

For CCCCN(CCCC)N=O, which outcome is on record?
The outcome was “inactive”.

With O=C(O)C(Cl)Cl as the compound, how does the outcome read?
The outcome was “inactive”.

How did the outcome turn out when Nc1cc2c3c(c1)C(c1ccccc1)=N[C@@H](NC(=O)c1cccnc1)C(=O)N3CC2 was run?
The outcome was “inactive”.

For Cc1ccc([N+](=O)[O-])cc1C, which outcome is on record?
The outcome was “inactive”.

CCC1(c2ccccc2)C(=O)N=C(O)NC1=O (stereo not given) was tested. Which outcome did it give?
The outcome was “inactive”.

For O=P1(N(CCCl)CCCl)NCCCO1 (stereo not given), which outcome is on record?
The outcome was “inactive”.

Which outcome does the source give for Nc1ccc(Cl)cc1 here?
Its outcome is “inactive”.

With O=[N+]([O-])c1ccccc1 as the compound, how does the outcome read?
Its outcome is “inactive”.

Which outcome does the source give for CCCN(CCC)c1c([N+](=O)[O-])cc(C(C)C)cc1[N+](=O)[O-] here?
The outcome was “inactive”.

c1ccc(OP(Oc2ccccc2)Oc2ccccc2)cc1 was tested. Which outcome did it give?
The outcome was “inactive”.

How did the outcome turn out when CCOc1ccc(C(C)(C)COCc2cccc(Oc3ccccc3)c2)cc1 was run?
The outcome was “inactive”.
